Test results from the supplement of paper PMC9135407.
Where “and” joins values, the source holds several entries; their conditions need not be identical. Equal entries are not always repeated. Structures can show the parent of a compound that is named as a salt. Hit rate of the full screen: of about 5,800 compounds, about 620 (11%) showed activity. This excerpt belongs to a sample that is enriched for actives. A number with no mark means an inactive call.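 How the source made its calls: active = score above a cut-off or among the top three wells of a plate; in these data no inactive exceeds 0.85.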

Test system: primary human hepatic stellate cells (donor 1)
Assay: scaled lipid accumulation score (0 = DMSO-like, 1 = nortriptyline-like); higher = stronger HSC inactivation (lipid re-accumulation), active = hit call of the paper
Settings: 48 h
[1] = library stock concentration: 10 mM
[2] = library stock concentration: 80 uM
[3] = library stock concentration: 400 uM
[4] = library stock concentration: 2 mM
[5] = library stock concentration: 3.33 mM
[6] = library stock concentration: 1 mM

COc1c(C=O)c(O)cc2c1C(=O)c1ccccc1C2=O [Damnacanthal]
scaled lipid accumulation score (library stock concentration: 17.7 mM): ≤ -0.011

Nc1nc(=O)c2c([nH]1)NC[C@@H](CNc1ccc(C(=O)N[C@@H](CCC(=O)O)C(=O)O)cc1)N2C=O [Folinic acid calcium salt]
scaled lipid accumulation score: ≤ 0

CCC(=O)N1CCN(C(=O)c2ccccc2)CC1
scaled lipid accumulation score [1]: 0.027

O=C(c1ccc(C=Cc2n[nH]c3ccccc23)cc1)N1CCNCC1
scaled lipid accumulation score [1]: 1.27 (active)

O=C(c1ccc(/C=C/c2n[nH]c3ccccc23)cc1)N1CCNCC1
scaled lipid accumulation score [2]: ≤ -0.016
scaled lipid accumulation score [3]: ≤ -0.016
scaled lipid accumulation score [4]: ≤ -0.016
scaled lipid accumulation score [5]: 0.101
scaled lipid accumulation score [1]: 0.67

CCCCC(CC)CNC(=N)NC(=N)NCCCCCCNC(=N)NC(=N)NCC(CC)CCCC (stereo not drawn) [Alexidine dihydrochloride]
scaled lipid accumulation score: 0.586

CCCCC(C)(C)[C@H](O)/C=C/[C@@H]1[C@@H](C/C=C\CCCC(=O)O)[C@@H](O)C[C@H]1O [16,16-dimethyl Prostaglandin F2.alpha.]
scaled lipid accumulation score [6]: ≤ 0

O=[N+]([O-])c1cn2c(n1)OC[C@@H](OCc1ccc(OC(F)(F)F)cc1)C2
scaled lipid accumulation score [5]: ≤ 0
scaled lipid accumulation score [1]: ≤ 0

O=[N+]([O-])c1ccc2c(c1)S(=O)(=O)C=C2 [Stattic] [listing 1 of 2 here]
scaled lipid accumulation score [5]: 1.25 (active)

O=[N+]([O-])c1ccc2c(c1)S(=O)(=O)C=C2 [Stattic] [listing 2 of 2 here]
scaled lipid accumulation score [1]: 0.347

NC(=O)c1ccc([N+](=O)[O-])cc1Cl [Aklomide]
scaled lipid accumulation score [1]: 0.07

CCCCCCCC/C=C\CCCCCCCC(=O)NCC [Oleoyl Ethyl Amide]
scaled lipid accumulation score [6]: ≤ 0

O=c1[nH]cnc2[nH]ncc12 [Allopurinol Sodium]
scaled lipid accumulation score [5]: ≤ 0
scaled lipid accumulation score [1]: ≤ 0

CC(C)C(=O)Oc1ccc(CO)cc1[C@H](CCN(C(C)C)C(C)C)c1ccccc1.O=C(O)C=CC(=O)O [Fesoterodine Fumarate]
scaled lipid accumulation score [1]: 1.13 (active)

CC(C)N(CC[C@H](c1ccccc1)c1cc(CO)ccc1O)C(C)C
scaled lipid accumulation score [5]: 0.012
scaled lipid accumulation score [1]: ≤ 0

CC(C)C(=O)Oc1ccc(CO)cc1[C@H](CCN(C(C)C)C(C)C)c1ccccc1 [Fesoterodine Fumarate]
scaled lipid accumulation score [5]: 0.256

O=C(Cc1ccccc1Nc1c(Cl)cccc1Cl)Oc1ccc(-c2cc(=S)ss2)cc1
scaled lipid accumulation score [6]: ≤ 0

O=C(Nc1nc2ccccc2n1CCN1CCOCC1)c1cccc([N+](=O)[O-])c1 [IRAK-1/4 Inhibitor I]
scaled lipid accumulation score [1]: 0.485

C[C@H]1[C@H]2CC[C@H]3[C@@H]4CC=C5C[C@@H](N(C)C)CC[C@]5(C)[C@H]4CC[C@]23CN1C [Conessine]
scaled lipid accumulation score: 0.137

Cc1cc(C(C)Nc2ccccc2)c2nc(N3CCOCC3)cc(=O)n2c1 (stereo not drawn)
scaled lipid accumulation score [2]: ≤ -0.009
scaled lipid accumulation score [3]: ≤ -0.009 and ≤ -0.005
scaled lipid accumulation score [4]: ≤ -0.009 and ≤ -0.005
scaled lipid accumulation score [5]: ≤ 0
scaled lipid accumulation score [1]: ≤ 0 and ≤ -0.009 and ≤ -0.005

Cl.Cl.O=C(NCCCN1CCC2(CC1)OCc1ccccc12)[C@H]1CCCN1Cc1ccccc1
scaled lipid accumulation score [1]: 0.974 (active)

c1ccc(CN2CCC3(CCc4ccccc43)CC2)cc1 [L-693,403 maleate]
scaled lipid accumulation score [1]: 0.504

c1ccc(CN2CCC3(CCCc4ccccc43)CC2)cc1 [L-687,384 hydrochloride]
scaled lipid accumulation score [1]: 0.374

CC1(C)S[C@@H]2[C@H](N3C(=O)[C@@H](c4ccccc4)NC3(C)C)C(=O)N2[C@H]1C(=O)O [Hetacillin potassium]
scaled lipid accumulation score (library stock concentration: 4.7 mM): 0.007
scaled lipid accumulation score [1]: ≤ 0

CC(C)(C)CC(C)(C)c1ccc(O)c(Cc2ccc(Cl)cc2Cl)c1 [Clofoctol]
scaled lipid accumulation score [1]: ≤ -0.027

CC(=O)O[C@]1(C(C)=O)CC[C@H]2[C@@H]3C=C(C)C4=CC(=O)CC[C@]4(C)[C@H]3CC[C@@]21C [Megestrol acetate]
scaled lipid accumulation score: ≤ 0
scaled lipid accumulation score (library stock concentration: 5.2 mM): ≤ 0 and 0.036
scaled lipid accumulation score [1]: ≤ 0

CC(=O)O[C@]1(C(C)=O)CCC2C3C=C(Cl)C4=CC(=O)CC[C@]4(C)C3CC[C@@]21C (stereo partly drawn) [Chlormadinone acetate]
scaled lipid accumulation score [1]: 0.968 (active)

CC(=O)O[C@]1(C(C)=O)CC[C@H]2[C@@H]3C=C(C)C4=CC(=O)CC[C@]4(C)[C@H]3CC[C@@]21C
scaled lipid accumulation score [1]: ≤ 0

CC(=O)O[C@]1(C(C)=O)CC[C@H]2[C@@H]3C=C(Cl)C4=CC(=O)CC[C@]4(C)[C@H]3CC[C@@]21C [Chlormadinone acetate]
scaled lipid accumulation score (library stock concentration: 4.5 mM): 0.064
scaled lipid accumulation score (library stock concentration: 4.9 mM): 0.08

CC(=O)O[C@]1(C(C)=O)CC[C@H]2[C@@H]3C=C(C)C4=CC(=O)CC[C@]4(C)[C@H]3CC[C@@]21C [Megestrol Acetate]
scaled lipid accumulation score [5]: ≤ 0
scaled lipid accumulation score [1]: ≤ 0

CC(C)n1cnc2c(NCc3ccccc3O)nc(NCCCO)nc21 [Cdk Inhibitor, p35]
scaled lipid accumulation score [5]: ≤ 0

N[C@@H](Cc1cc(I)c(Oc2cc(I)c(O)c(I)c2)c(I)c1)C(=O)O [L-Thyroxine]
scaled lipid accumulation score [5]: ≤ 0
scaled lipid accumulation score [1]: ≤ 0

N[C@@H](Cc1cc(I)c(Oc2cc(I)c(O)c(I)c2)c(I)c1)C(=O)O [Levothyroxine]
scaled lipid accumulation score (library stock concentration: 2.6 mM): ≤ 0

N[C@@H](Cc1cc(I)c(Oc2cc(I)c(O)c(I)c2)c(I)c1)C(=O)O
scaled lipid accumulation score [1]: ≤ 0

c1ccc(C(OC2CCN(CCCc3nn[nH]n3)CC2)c2ccccc2)cc1
scaled lipid accumulation score [6]: ≤ 0

O=C1c2ccc(O)c(O)c2C(=O)c2c(O)ccc(O)c21 [Quinalizarin]
scaled lipid accumulation score [1]: ≤ 0

CCCCCCCCCCCCCCCCCC(=O)NCCO [Stearoyl Ethanolamide]
scaled lipid accumulation score [6]: ≤ 0

CC(C)OC(=O)CCC/C=C\C[C@@H]1[C@@H](/C=C/[C@H](O)C2Cc3ccccc3C2)[C@@H](F)C[C@@H]1O [AL 8810 isopropyl ester]
scaled lipid accumulation score [6]: ≤ 0

CCCCCCOC(=O)[C@]1(O)C[C@@H]2O[C@@]1(C)n1c3ccccc3c3c4c(c5c6ccccc6n2c5c31)C(=O)NC4
scaled lipid accumulation score (library stock concentration: 900 uM): 0.034
scaled lipid accumulation score [5]: ≤ 0

CN[C@@H]1C[C@H]2O[C@@](C)([C@@H]1OC)n1c3ccccc3c3c4c(c5c6ccccc6n2c5c31)C(=O)N[C@H]4O
scaled lipid accumulation score [5]: 1.21 (active)

Cc1ncc(COP(=O)([O-])[O-])c(CN(CCN(CC(=O)O)Cc2c(COP(=O)([O-])O)cnc(C)c2O)CC(=O)O)c1O.[Mn].[Na+].[Na+].[Na+]
scaled lipid accumulation score [1]: 0.072

CC(C)CCCCCCC/C=C\C(=O)O [cis-.DELTA.2-11-methyl-Dodecenoic Acid]
scaled lipid accumulation score [6]: 0.068

CCOc1ccc(Nc2nc(-c3c(C)nc4ccccn34)cs2)cc1
scaled lipid accumulation score [1]: 0.446

CCCCC[C@H](O)/C=C/[C@H]1[C@H](O)CC(=O)[C@@H]1CC(=O)CCCCC(=O)O [6-keto Prostaglandin E1]
scaled lipid accumulation score [6]: ≤ 0

O=C(NC1CC1)c1cccc(-c2ccc3c(NC(=O)C4CC4)n[nH]c3c2)c1
scaled lipid accumulation score [2]: ≤ 0
scaled lipid accumulation score [3]: ≤ 0
scaled lipid accumulation score [4]: ≤ 0
scaled lipid accumulation score [1]: ≤ 0

C[C@H](Nc1ncnc2nc[nH]c12)c1cc2cccc(Cl)c2c(=O)n1-c1ccccc1
scaled lipid accumulation score [5]: ≤ 0
scaled lipid accumulation score [1]: ≤ -0.001

CCN(CC)Cc1ccc2cc(COC(=O)Nc3ccc(C(=O)NO)cc3)ccc2c1.Cl.O [Givinostat (ITF2357)]
scaled lipid accumulation score [5]: 0.903 (active)
scaled lipid accumulation score [1]: 0.897 (active)

CCCCN(Cc1ccc(C(=O)NO)cc1)C(=O)Nc1ccccc1 [Nexturastat A]
scaled lipid accumulation score [5]: ≤ -0.009
scaled lipid accumulation score [1]: 0.176

CCN(CC)CCNC(=O)c1ccc(NC(C)=O)cc1 [N-Acetylprocainamide hydrochloride]
scaled lipid accumulation score [1]: ≤ 0

CCN(CC)CCNC(=O)c1ccc(NC(C)=O)cc1 [Acecainide hydrochloride]
scaled lipid accumulation score (library stock concentration: 6.4 mM): ≤ 0

COc1ccc(S(=O)(=O)N2c3ccc(Cl)cc3[C@](O)(c3ccccc3Cl)[C@@H]2C(=O)N2CCC[C@H]2C(N)=O)cc1OC
scaled lipid accumulation score [1]: 0.02

O=C(O)c1cc(=O)c2cccc(O)c2[nH]1 [Xanthurenic acid]
scaled lipid accumulation score [1]: ≤ 0

O=C(Nc1cc2cc[nH]c2cn1)c1ccccc1
scaled lipid accumulation score [5]: ≤ -0.009
scaled lipid accumulation score [1]: ≤ 0

CCN1CCN(Cc2ccc(Nc3ncc4c(n3)N(C)c3ccccc3C(=O)N4C)cc2C(F)(F)F)CC1
scaled lipid accumulation score [2]: 0.012
scaled lipid accumulation score [3]: 0.132
scaled lipid accumulation score [4]: 0.243
scaled lipid accumulation score [1]: 0.479

COC(=O)N1CCN(Cc2cccc(NC(=O)Nc3ccc(C)nc3)c2F)CC1
scaled lipid accumulation score [5]: ≤ 0
scaled lipid accumulation score [1]: 0.038

CCN1CCN(Cc2ccc(NC(=O)c3ccc(C)c(/C=C/c4cnc5[nH]ccc5c4OC)c3)cc2C(F)(F)F)CC1
scaled lipid accumulation score [4]: 0.888 (active)
scaled lipid accumulation score [1]: 1.11 (active)

Cc1ccc(C(=O)Nc2ccc(CN3CCN(C)CC3)c(C(F)(F)F)c2)cc1C#Cc1cnc2cccnn12 [listing 1 of 3 here]
scaled lipid accumulation score [3]: 0.949 (active)
scaled lipid accumulation score [4]: 1.1 (active)
scaled lipid accumulation score [1]: 1.14 (active)

Cc1ccc(C(=O)Nc2ccc(CN3CCN(C)CC3)c(C(F)(F)F)c2)cc1C#Cc1cnc2[nH]ncc2c1
scaled lipid accumulation score [5]: 0.479
scaled lipid accumulation score [1]: 0.258

Cc1ccc(C(=O)Nc2ccc(CN3CCN(C)CC3)c(C(F)(F)F)c2)cc1C#Cc1cnc2cccnn12 [listing 2 of 3 here]
scaled lipid accumulation score [5]: 1.06 (active)

CCN1CCN(Cc2ccc(NC(=O)c3ccc(C)c(Oc4ccnc5[nH]ccc45)c3)cc2C(F)(F)F)CC1
scaled lipid accumulation score [2]: 0.069
scaled lipid accumulation score [3]: 0.308
scaled lipid accumulation score [4]: 0.809
scaled lipid accumulation score [1]: 0.792

Cc1ccc(C(=O)Nc2ccc(CN3CCN(C)CC3)c(C(F)(F)F)c2)cc1C#Cc1cnc2cccnn12 [listing 3 of 3 here]
scaled lipid accumulation score [2]: 0.459
scaled lipid accumulation score [1]: 0.533
